Test systems include T-47D breast; BT-549 breast; MDA-MB-435 melanoma; SW-620 colon; MCF7 breast; HCT-116 colon; HCC-2998 colon; KM12 colon.
Holding throughout (assay): NCI-60 one-dose screen, 48 h (100 = growth as untreated, 0 = no growth, -100 = all killed)
Common to all, as to details: 10 µM unless noted

The results in this text go back to PubChem BioAssay (NCI).

Compounds without any hit were thinned out: in the full panel of roughly 83,000, 20% have a hit.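 Percent growth is the endpoint: 0 to 100 indicates growth inhibition (40 means 60% inhibition), 0 means no net growth, and negative values indicate cell death.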 Unmarked numbers belong to inactive results. Activity calls are given as the source filed them. How the source made its calls: active means growth percent below 10; inactive means the rest.

For the molecule `Nc1ccc(C(=O)CSc2nc3ccccc3[nH]2)cc1`, the growth in the assay on T-47D breast was 109%; in the assay on BT-549 breast, 94.5%; in the assay with MDA-MB-435 melanoma, 96.1%; in the assay on SW-620 colon, 101%; in the assay on MCF7 breast it was 92.9%; in the assay with HCT-116 colon, 97.3%. Besides, the figures for the growth with HCC-2998 colon and with KM12 colon were 100% and 103%, respectively.

In the case of `N=C(N)c1ccc(-c2ccc(-c3ccc(-c4cccs4)s3)s2)cc1`, the growth is 76% in the assay with T-47D breast; 99.5% in the assay with BT-549 breast; 103% in the assay on MDA-MB-435 melanoma; 99.6% in the assay on SW-620 colon; 84% in the assay on MCF7 breast; 93.6% in the assay with HCT-116 colon. Besides, the growth with HCC-2998 colon was 98.7%; in the assay with KM12 colon it was 96.8%.

As for `CCCCN(CCCC)c1ccc(C(=N)c2ccc(N(CCCC)CCCC)cc2)cc1`, the growth is -31.3% (active) in the assay with T-47D breast; -7.68% (active) in the assay on BT-549 breast; -72.4% (active) in the assay on MDA-MB-435 melanoma; -84% (active) in the assay with SW-620 colon; -85.5% (active) with MCF7 breast; -99.9% (active) in the assay on HCT-116 colon. Also, the growth in the assay on HCC-2998 colon was -96.7% (active); in the assay with KM12 colon it was -95.1% (active).

`NC(=O)c1c(NC(=S)Nc2ccc(OC(F)(F)F)cc2)sc2c1CCC1(C2)OCCO1`: the growth is 86% in the assay with T-47D breast; 93.8% with BT-549 breast; 81.6% with MDA-MB-435 melanoma; 92.9% with SW-620 colon; 90.1% in the assay with MCF7 breast; 98.2% in the assay on HCT-116 colon. Moreover, the growth with HCC-2998 colon is 102%; with KM12 colon, 94.6%.

Regarding `COc1cccc(/C=C2\Oc3cc(OCCCN4CCCC4)ccc3C2=O)c1OC`, the growth is 97.2% in the assay with T-47D breast; 87.7% with BT-549 breast; 99% in the assay on MDA-MB-435 melanoma; 98.6% with SW-620 colon; 87% with MCF7 breast; 83.7% with HCT-116 colon. In addition, the growth in the assay on HCC-2998 colon is 113%; in the assay on KM12 colon, 102%.

With `Cc1cc(N/N=C/c2nc(-c3ccc(Br)cc3)oc2C)c2cc(Cl)ccc2n1`, the growth with T-47D breast is 95.8%; in the assay with BT-549 breast, 98.1%; with MDA-MB-435 melanoma, 16.8%; with SW-620 colon it was -8.11% (active); in the assay on MCF7 breast, -55% (active); in the assay with HCT-116 colon, -16.5% (active). In addition, the growth with HCC-2998 colon was 96.1%; with KM12 colon it was 84%.

Take `COc1cc2c(cc1OCCCCCn1c3ccccc3c3ccccc31)N=C[C@@H]1CCCN1C2=O`: the growth is -34.1% (active) in the assay with T-47D breast; -61.6% (active) in the assay with BT-549 breast; -99.2% (active) in the assay on MDA-MB-435 melanoma; -79.1% (active) with SW-620 colon; -30.9% (active) with MCF7 breast; -75.8% (active) in the assay with HCT-116 colon. Moreover, the growth with HCC-2998 colon is -94.8% (active); with KM12 colon it was -11.4% (active).

`Cc1ccc(/C=C2\CN(C(=O)CCN3CCC(=NO)CC3)C/C(=C\c3ccc(C)cc3)C2=O)cc1`: the growth was 16.4% in the assay with T-47D breast; 11.2% in the assay on BT-549 breast; -39.8% (active) with MDA-MB-435 melanoma; -34.1% (active) in the assay on SW-620 colon; -3.62% (active) in the assay on MCF7 breast; -74.5% (active) in the assay on HCT-116 colon. Besides, the figures for the growth with HCC-2998 colon and in the assay on KM12 colon were -70.7% (active) and -75.3% (active), respectively.

For the molecule `O=C1Nc2ccc(Cl)cc2C12Nc1cc(Cl)ccc1S2` (configuration not stated), the growth with T-47D breast was 33.8%; in the assay with BT-549 breast, 80%; in the assay on MDA-MB-435 melanoma it was 91.4%; in the assay with SW-620 colon, 98.9%; in the assay on MCF7 breast it was 43.4%; with HCT-116 colon, 61.2%. For the same molecule, the growth is 78.9% in the assay with HCC-2998 colon and 70.7% in the assay on KM12 colon.

As for `Cc1c(C(=O)/C=C/c2csc3ccccc23)[n+](=O)c2ccccc2n1[O-]`, the growth is 21.5% in the assay with T-47D breast; 20.1% in the assay on BT-549 breast; 67.7% in the assay with MDA-MB-435 melanoma; 26.3% in the assay with SW-620 colon; 9.38% (active) in the assay on MCF7 breast; 16% with HCT-116 colon. The growth was 78.5% in the assay on HCC-2998 colon and 48.4% in the assay with KM12 colon.

Turning to `O=C(CSC1CCc2ccccc21)N/N=C/c1ccccc1O` (configuration not stated), the growth was 40.3% in the assay with T-47D breast; 68.9% in the assay with BT-549 breast; 71.7% in the assay with MDA-MB-435 melanoma; 52.9% in the assay with SW-620 colon; 19.2% in the assay with MCF7 breast; 31.5% in the assay with HCT-116 colon. Moreover, the growth is 66.7% with HCC-2998 colon and 41% in the assay with KM12 colon.

For the molecule `C=COC(=O)CCCCCCCCC`, the growth in the assay with T-47D breast was 110%; with BT-549 breast it was 108%; in the assay with MDA-MB-435 melanoma, 106%; with SW-620 colon, 99.1%; with MCF7 breast, 101%; with HCT-116 colon it was 109%. In addition, the growth with HCC-2998 colon was 101%; in the assay on KM12 colon, 106%.

As to `O=C1C(Cl)=C(Nc2ccccn2)C(=O)c2ccccc21`, the growth in the assay with T-47D breast is 33.6%; with BT-549 breast, 100%; in the assay with MDA-MB-435 melanoma, -81.4% (active); in the assay with SW-620 colon, 30.5%; in the assay with MCF7 breast, 29.6%; in the assay with HCT-116 colon, 19.9%. The growth in the assay with HCC-2998 colon was 110%; with KM12 colon, 86%.

For the molecule `COc1ccc(Nc2nn3c(-c4ccccc4)cc(-c4ccccc4)nc3c2C(N)=O)c(OC)c1`, the growth was 34.9% in the assay on T-47D breast; 46.5% with BT-549 breast; 57.5% in the assay with MDA-MB-435 melanoma; 57.2% in the assay on SW-620 colon; 46.7% in the assay on MCF7 breast; 21.5% with HCT-116 colon. For the same molecule, the growth is 86.9% in the assay with HCC-2998 colon and 51.1% in the assay on KM12 colon.
